Compounds with a hit are over-represented: about 12% of the library has one in this group of screens.
PLK1 PBD block: PLK1 (human) polo-box domain binding inhibition; Plk1 PBD binding of FITC phosphopeptide, fluorescence polarization; P53350; Potency, µM, most hits filed as inhibitors; AID 720504; 360,000 tested, 2.8% active; also: series mostly up to about 57 µM; nearly all actives have a fitted effect of over 65% in size
G9a block: inhibitors of human histone lysine methyltransferase G9a | Q96KQ7 | 350,000 tested, 8.8% active | Potency, µM (highest dose often 102 µM), actives largely listed as inhibitors | G9a H3K9 monomethylation, AlphaScreen, 2 h; also: nearly all actives have a fitted effect of over 75% in size
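Enzyme 20 nM + cpd, 15 min RT; add b-H3K9 pep 500 nM / SAM 20 uM; 2 h RT; anti-H3K9me1 Ab 0.5 ug/mL + SA donor / anti-rabbit acceptor beads 20 ug/mL each, 10 min; AlphaScreen read.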
HP1b binding inh: blocks HP1-beta chromodomain binding to methylated histone tails | P83916 | AlphaScreen HP1-beta / biotin-H3K9me3 peptide binding | Potency, µM (top dose mostly 114 µM), actives largely listed as inhibitors | 390,000 tested, 0.56% active | AID 540317; also: nearly all actives have a fitted effect of over 70% in size
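AlphaScreen: HP1-beta (50 nM) preformed 30 min with biotin-H3(1-18)K9me3 peptide (50 nM) in PBS pH 7.4, 0.01% Tween-20. Compound added for 30 min at RT, then streptavidin donor/nickel chelate acceptor beads (10 ug/mL) for 30 min.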
PI5P4Ka inh: PI5P4K alpha (human) kinase inhibition. P48426. PI5P4Kalpha enzyme, ADP-Glo luminescence, 60 min; stronger effect = lower value. max response, %. 330,000 tested, 1.2% active. AID 652105; active = max response of -50% or lower; inconclusive = between -30% and -50%; inactive = -30% or higher; also: value at the top dose of about 77 µM
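Controls without substrate or without enzyme flank wells where PI5P4Kalpha converts substrate using 5 microM ATP (final). Incubation lasts 60 minutes at room temperature; ADP formed is read by ADP-Glo luminescence.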
JMJD2A Tudor inh: inhibitors of human JMJD2A Tudor domain | O75164 | AlphaScreen JMJD2A-Tudor / H3K4me3 peptide binding | Potency, µM (series often up to 114 µM), usual class: inhibitors | 390,000 tested, 4.4% active; also: nearly all actives have a fitted effect of over 50% in size
Target sequence (O75164 whole entry, looked up, the tested form may be a part): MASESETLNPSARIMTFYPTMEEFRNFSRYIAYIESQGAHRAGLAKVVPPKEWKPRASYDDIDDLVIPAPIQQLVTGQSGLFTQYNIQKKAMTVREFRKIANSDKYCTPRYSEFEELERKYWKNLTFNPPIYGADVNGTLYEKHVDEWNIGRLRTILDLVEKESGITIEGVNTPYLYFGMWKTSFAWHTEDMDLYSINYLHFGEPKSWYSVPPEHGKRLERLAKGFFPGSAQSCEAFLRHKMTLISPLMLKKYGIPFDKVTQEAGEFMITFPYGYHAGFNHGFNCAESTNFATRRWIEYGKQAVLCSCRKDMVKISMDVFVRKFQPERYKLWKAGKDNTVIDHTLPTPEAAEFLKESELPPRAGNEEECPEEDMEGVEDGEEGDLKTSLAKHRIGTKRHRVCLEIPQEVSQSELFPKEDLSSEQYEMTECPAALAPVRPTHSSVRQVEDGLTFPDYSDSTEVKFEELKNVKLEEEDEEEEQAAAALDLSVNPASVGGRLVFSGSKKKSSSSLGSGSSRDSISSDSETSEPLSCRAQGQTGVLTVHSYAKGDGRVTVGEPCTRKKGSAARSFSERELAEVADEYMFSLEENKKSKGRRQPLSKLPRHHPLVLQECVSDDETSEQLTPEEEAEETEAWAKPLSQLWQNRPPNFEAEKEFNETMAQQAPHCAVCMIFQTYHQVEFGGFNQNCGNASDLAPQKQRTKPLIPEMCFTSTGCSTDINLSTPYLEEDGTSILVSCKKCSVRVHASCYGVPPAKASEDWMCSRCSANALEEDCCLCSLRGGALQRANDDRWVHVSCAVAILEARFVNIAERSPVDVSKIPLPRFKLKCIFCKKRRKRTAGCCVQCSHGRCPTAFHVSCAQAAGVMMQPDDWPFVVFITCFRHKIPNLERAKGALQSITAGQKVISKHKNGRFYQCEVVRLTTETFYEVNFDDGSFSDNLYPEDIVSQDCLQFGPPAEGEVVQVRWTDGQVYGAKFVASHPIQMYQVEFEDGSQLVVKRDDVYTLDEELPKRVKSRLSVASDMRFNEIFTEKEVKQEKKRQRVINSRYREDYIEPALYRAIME
BAZ2B block: inhibitors of human BAZ2B bromodomain | Q9UIF8 | AlphaScreen BAZ2B-H3K14Ac peptide displacement | Potency, µM (highest dose often 114 µM), usual class: inhibitors | 360,000 tested, 4.4% active | AID 504333; also: nearly all actives have a fitted effect of over 60% in size
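In this displacement format the biotinylated H3(5-23) peptide acetylated at Lys14 serves as ligand at 50 nM, with BAZ2B at 50 nM in PBS pH 7.4 containing 0.01% Tween-20. Donor and acceptor beads are 10 ug/mL final.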
A number is an active result; 0 = inactive; ? = inconclusive; - = no result shown; [ ] = dose if it differs, or a comment. Unless noted, calls follow the shape of the dose curve; as a rule, active = well fitted curve in the direction sought with a large enough effect; inconclusive = small, poorly fitted or top-dose-only effect, or another doubt; inactive = no such curve, though single readings can be large; an effect the other way counts as inactive or inconclusive.

SMILES	PLK1 PBD block	G9a block	HP1b binding inh	PI5P4Ka inh	JMJD2A Tudor inh	BAZ2B block
Cc1ccc(C)c(-n2c(Cc3cccs3)n[nH]c2=S)c1	0	1.6µM	0	0	10µM	0
COCCN1CCc2[nH]c(=S)[nH]c(=O)c2C1	0	32µM	0	0	0	?
COc1ccc(-c2nnc(SCC(=O)NC3CCCCC3)n2N)cc1	?	45µM	0	0	0	0
COC(=O)c1c(NC(=O)CCCOc2cccc(C)c2)sc2c1CCC2	-	0	0	-	0	0
NS(=O)(=O)c1ccc(NCC2COc3ccccc3O2)c([N+](=O)[O-])c1 (stereo not drawn)	0	50µM	0	0	0	0
O=C(/C=C/c1ccc2c(c1)OCO2)NCCS(=O)(=O)N1CCN(c2ccccc2)CC1	0	-	-	0	-	-
COc1ccc(S(=O)(=O)N2CCN(Cc3cccc(OC)c3OC)CC2)cc1	0	0[0.501 µM]	0	0	0	0
COc1cccc(CNCCSc2nnnn2C)c1	0	56µM	0	-	0	0
CN(C)c1ccc(Nc2ncnc3c2c(-c2ccccc2)cn3-c2cccc(Cl)c2)cc1	-	8.9µM	?	-	13µM	4.5µM
NC(CCC(=O)NCS(=O)(=O)O)C(=O)O (stereo not drawn)	-	0[12.7 µM]	-	-	-	-
O=C(CN(Cc1ccccc1)C(=O)CNS(=O)(=O)c1ccccc1)NCc1ccco1	0	0	0	0	79µM	0
Cc1ccc(S(=O)(=O)c2nc(S(=O)(=O)c3ccc(C)cc3)c(NCc3ccco3)s2)cc1	0	0[0.0925 µM]	0	-	0	0
Oc1ccc(/C=N/N=C(c2ccccc2)c2ccccc2)c(O)c1O	11.9µM	1.41µM	44.7µM	?	56.2µM	25.1µM
Cc1ccnc(N2C(=O)c3ccccc3C2Nc2cccc(C)c2C)c1 (stereo not drawn)	0	0	0	0	0	0
Cc1ccc(S(=O)(=O)NNC(=O)C2COc3ccccc3O2)cc1 (stereo not drawn)	0	0	0	?	0	0
C=C(C)[C@@H]1CCC2(C(=O)O)CC[C@]3(C)[C@H](CC[C@@H]4[C@@]5(C)CCC(=O)C(C)(C)[C@@H]5CC[C@]43C)[C@@H]12 (stereo partly drawn)	13µM	0	0	0	0	0
COc1cc(NC(=O)COC(=O)CCCC2=NS(=O)(=O)c3ccccc3N2)cc(OC)c1	21µM	-	0	0	0	0
Cc1ccc(C2=NOC3(CC(=O)N(c4ccccc4)C3=O)C2)cc1 (stereo not drawn)	0	0	0	0	0	0
CN(C)c1ccc(CNc2nc(-c3ccco3)nn2S(=O)(=O)c2ccc3ccccc3c2)cc1	-	7.9µM	?	-	8.9µM	8.9µM
O=C(NCCNC(=O)c1ccc(Cl)cc1Cl)c1ccc(Cl)cc1Cl	0	-	-	0	-	-
CCN1C(=O)/C(=C\c2ccncc2)SC1=S	0	0[12.7 µM]	0	0	?	?
Cn1c(=O)n(C)c2cc(NS(=O)(=O)c3ccc(C(C)(C)C)cc3)c(NCc3ccccc3)cc21	-	14µM	?	-	22µM	40µM
Cc1cc(/C=C(\C#N)C(N)=O)c(C)n1-c1ccc(N2CCOCC2)c([N+](=O)[O-])c1	0	?	?	0	?	?
Cc1ccc(S(=O)(=O)N2CCCc3cc(NS(=O)(=O)c4cccc(Cl)c4)ccc32)cc1	-	0	0	-	0	0
Cc1ccc(C(=O)c2sc(Nc3ccc(F)cc3)nc2N)c(C)c1	-	?	?	-	79µM	40µM
SMILES	PLK1 PBD block	G9a block	HP1b binding inh	PI5P4Ka inh	JMJD2A Tudor inh	BAZ2B block
Cc1cc(NC(=O)CN2CCN(S(=O)(=O)c3ccc(Cl)cc3)CC2)no1	0	0	0	-	0	0
Cc1nnc(SCC2=C(C(=O)O)N3C(=O)C(NC(=O)c4cc(F)c(F)cc4Cl)C3SC2)s1 (stereo not drawn)	?	28µM	0	0	0	79µM
CC(=O)Nc1nnc(SCc2ccc(C(=O)Nc3ccccc3F)cc2)s1	0	45µM	0	0	0	0
CSc1nnnn1-c1ccc(Cl)cc1	0	-	0	0	0	0
Cc1ccc(Cl)cc1-n1ncc2c(Nc3cccc(C)c3C)ncnc21	-	0	0	-	0	0
O=C(CSc1nc2c(c(=O)[nH]1)CN(Cc1ccc3c(c1)OCO3)CC2)Nc1ccc(F)cc1	-	0	0	-	0	0
O=C1NC[C@@H](CCCCN2C[C@H](Cc3ccc(O)cc3)N(CCC3CCCCC3)C(=O)C2=O)N(CCc2ccc(O)cc2)C1=O	0	-	-	0	-	-
O=C(N/N=C/c1cc(Cl)ccc1O)c1ccccc1Br	0	0	0	0	79µM	?
CC(=O)c1ccc(Nc2ncnc3c2oc2ccccc23)cc1	0	79µM	0	0	?	?
CCN(CC)c1ccc(/C=C2/C(=O)c3ccc(C(=O)O)cc3C2=O)cc1	0	13µM	35µM	-92	?	25µM
Cc1nnc(NC(=O)C2CCN(S(=O)(=O)c3ccc(F)c(F)c3)CC2)o1	0	-	0	0	50.1µM	-
Cc1nc(C(F)(F)F)ccc1C(=O)Nc1ccccc1N1CCOCC1	0	0[12.7 µM]	0	0	0	0
CCCNc1nc(NCc2ccccc2OC)c2cnn(C)c2n1	-	0[12.7 µM]	0	-	?	?
O=C(Nc1cc([N+](=O)[O-])ccc1N1CCOCC1)c1cccs1	0	0	0	0	0	0
COc1ccccc1Nc1nn2c(=O)c3ccc(C(=O)NCc4cccnc4)cc3nc2s1	-	0	-	-	-	56µM
O=C1c2oc3ccccc3c(=O)c2C(c2ccc(Br)cc2)N1c1ccccn1 (stereo not drawn)	-	0	0	-	0	0
Cc1ccc(S(=O)(=O)NCCc2nnc3ccc(SCc4ccc(F)cc4)nn23)cc1	-	0	0	-	0	?
CCn1cc(/C=C(\NC(=O)c2ccccc2Cl)C(=O)N2CCN(C)CC2)c2ccccc21	0	0[12.7 µM]	0	0	0	0
NS(=O)(=O)c1ccc(N/N=C/c2ccc(O)c(O)c2O)c([N+](=O)[O-])c1	3µM	-	13µM	-75	8.9µM	35µM
O=C(CN1C(=O)C2(OCCO2)c2ccccc21)c1ccc(Br)cc1	0	39.8µM	0	-	0	0
COc1ccc(Oc2ncc3nc(-c4cccc(C#N)c4)c(=O)n(C)c3n2)cc1	-	0[0.501 µM]	-	-	-	-
O=c1c2sc3ccccc3c2n(Cc2ccc(Cl)cc2)c(=O)n1Cc1ccco1	-	0	0	-	0	0
COc1cc(/C=N/NC(=O)C(Cc2c[nH]c3ccccc23)NC(=O)OCC(C)C)cc([N+](=O)[O-])c1OCc1ccccc1 (stereo not drawn)	0	?	0	0	0	0
COc1ccc(Cn2c(=O)n(Cc3ccco3)c(=O)c3oc4ccccc4c32)cc1	-	0	0	-	0	0
COc1ccc(-c2nc3c4ccccc4ccn3c2CN2CCCCC2)cc1	0	40µM	0	0	?	?
COc1ccccc1NC(=O)/C(C#N)=C/c1cc([N+](=O)[O-])ccc1N1CCCC1	11µM	0	0	0	0	0

Bioassay records as filed in PubChem BioAssay.
